Structures can show the parent of a compound that is named as a salt.
Legend:
Settings in all cases: 20 µM
[1] = tested on: Haemophilus parainfluenzae; test: growth AUC normalised to DMSO control (fraction of control); higher = less growth inhibition, active = hit call of the paper
In short: (§1)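 Three biological replicates were carried out, with OD578 read hourly for 24 h. Before inoculation at a starting OD578 of 0.01, pathogens were passaged anaerobically twice; plates were pre-reduced mGAM containing 20 μM compound and 1% DMSO, sealed with breathable membranes, and the Haemophilus parainfluenzae medium carried added hemin and NAD. Area under each growth curve was calculated by the trapezoidal rule up to the exponential-to-stationary transition and normalised to DMSO controls on the same plate.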

[2] = tested on: Salmonella enterica typhimurium; test: as above
In short: as §1

Shigella flexneri = test: as above
In short: as §1

Vibrio cholerae = test: as above
In short: as §1

[3] = tested on: Yersinia pseudotuberculosis; test: as above
In short: as §1

P. vulgatus RND KO = test: growth AUC normalised to DMSO control (median) (fraction of control); higher = less growth inhibition, active = hit call of the paper
In short: (§2)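 For normalised area under the curve, growth curves were truncated at entry into stationary phase, integrated by the trapezoidal rule and divided against vehicle wells on the same plate. The curves came from strains passaged twice overnight without oxygen and then grown in mGAM in 96-well plates at a starting OD578 of 0.01. Each well held an approved-drug library compound at 20 μM with 1% DMSO, and OD578 was read hourly for 24 h in an anaerobic incubator. Values are medians of three biological replicates.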

P. vulgatus WT = test: as above
In short: as §2

[4] = tested on: S. enterica typhimurium WT; test: as above
In short: as §2

[5] = tested on: S. enterica typhimurium tolC KO; test: as above
In short: as §2

Measured: growth AUC normalised to DMSO control
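Throughout, for growth AUC normalised to DMSO control (median): active when median AUC fell below 0.1.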

CCCC(C)C1(CC)C(=O)NC(=O)NC1=O (stereo not given) [Pentobarbital]
inactive: [1] 1.02 | [2] 1.01 | Shigella flexneri 1.05 | Vibrio cholerae 0.999 | [3] 0.986 | P. vulgatus RND KO 1.05 | P. vulgatus WT 1.06 | [4] 1.01 | [5] 0.999

CCCN1C[C@H](CSC)C[C@@H]2c3cccc4[nH]cc(c34)C[C@H]21 [Pergolide mesylate]
inactive: [1] 1 | [2] 0.998 | Shigella flexneri 0.959 | Vibrio cholerae 0.956 | [3] 1.01 | P. vulgatus RND KO 0.986 | P. vulgatus WT 0.956 | [4] 0.995 | [5] 0.974

CN1[C@@H]2C[C@@H](OC(=O)[C@H](CO)c3ccccc3)C[C@H]1[C@@H]1O[C@@H]12 [Scopolamine hydrochloride]
inactive: [1] 1.06 | [2] 1.03 | Shigella flexneri 1.06 | Vibrio cholerae 1.06 | [3] 1.03 | P. vulgatus RND KO 1.03 | P. vulgatus WT 1.05 | [4] 1 | [5] 1.01

CC(Cc1ccccc1)NCCC(c1ccccc1)c1ccccc1 (stereo not given) [Prenylamine lactate]
inactive: [1] 1.05 | [2] 1.01 | Shigella flexneri 1.07 | Vibrio cholerae 1.02 | [3] 1.02 | P. vulgatus RND KO 1.04 | P. vulgatus WT 1.04 | [4] 0.993 | [5] 0.97

C[C@]12CCC(=O)C=C1CC[C@@H]1[C@@H]2C(=O)C[C@]2(C)C(=O)CC[C@@H]12 [Adrenosterone]
inactive: [1] 1.01 | [2] 0.996 | Shigella flexneri 1.01 | Vibrio cholerae 1 | [3] 0.993 | P. vulgatus RND KO 0.986 | P. vulgatus WT 1.02 | [4] 1.01 | [5] 0.992
